Shown are actives, neighbours in structure and some others; about 4.8% of the full set was active somewhere.
HIF act – HIF pathway transcriptional activation | 0.32% of 300,000 active | U2OS HRE-luciferase reporter, luminescence; normalized: DMSO 0%, desferrioxamine 100% | AID 1910 | activation, % at 7.5 µM (by protocol);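 active = mean activation of at least 10% of the iron chelator positive control signal, with at least half of replicates also reaching 10%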
Mot1-301 SUMO – inhibitors of SUMOylation pathway: yeast Mot1-301 growth rescue; AID 2716; S. cerevisiae Mot1-301 growth rescue, ATP luminescence, 38.5C; percent above DMSO median, 100 means doubled; 1% of 320,000 active; growth rescue, % at 18.8 µM;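 active = every valid replicate shows activation above 250% relative to neutral control wells; inactive = the rest, any valid replicate at or below 250%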
ALR inh – human ALR oxidase inhibition via reduced H2O2; P55789; purified ALR, DTT oxidation, H2O2 HRP-luminol luminescence; inhibition, % (no concentration beside the values); 3.8% of 290,000 active; AID 485317;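 active = mean replicate inhibition above about 79%, with every replicate also reaching it, limit read from the data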
Target sequence (P55789 whole entry, looked up): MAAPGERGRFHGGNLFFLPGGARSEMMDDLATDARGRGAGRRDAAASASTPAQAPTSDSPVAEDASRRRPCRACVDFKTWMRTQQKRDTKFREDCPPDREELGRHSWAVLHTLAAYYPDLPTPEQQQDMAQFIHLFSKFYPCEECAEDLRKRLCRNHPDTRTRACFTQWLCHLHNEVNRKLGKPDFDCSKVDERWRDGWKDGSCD
AI-2 QS modul – Vibrio harveyi AI-2 quorum sensing modulation. Vibrio harveyi JMH597 AI-2 luminescence/OD600 ratio, 9 h; stronger effect = lower value; strain lacks LuxN and CqsS sensors; 0 = neutral-control median. activity change, % at 7.5 µM. 0.4% of 300,000 active; in the data active = activity change below about -75%, passing the limit was not always enough;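 also: luminescence divided by OD600 gain over 9 h not by final OD600 alone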
Of the large screens only hits and unclear results are named; the others gave an inactive call.

O=C(NCc1cccc2ccccc12)c1cccs1	none (no result: HIF act, AI-2 QS modul)
Cc1nnc(SCC(=O)Nc2ccc(OC(F)F)c(Cl)c2)n(N)c1=O	ALR inh 99 (no result: HIF act, AI-2 QS modul)
CCOc1ccc(CC(=O)N2CCN=C2SC)cc1	none
Cc1ccccc1CS(=O)(=O)c1ncc(Cl)c(C(=O)Nc2ccc(F)cc2)n1	Mot1-301 SUMO 316
O=C(CNC(=O)c1cccnc1)N/N=C/c1ccc(O)cc1O	ALR inh 78
O=C(NCC(O)c1ccc2ccccc2c1)c1c(F)cccc1F (configuration not stated)	AI-2 QS modul -75
CC(C)(C)C(=O)NC(=S)Nc1ccccc1F	Mot1-301 SUMO 436
Cc1ccc(NC(=O)CN(C)S(=O)(=O)c2ccc3c(c2)n(C)c(=O)c(=O)n3C)cc1	none
N#C/C(=N\Nc1ccccc1)C(N)=S	ALR inh 92
COc1ccccc1-n1c(SCc2cc(=O)oc3cc(O)ccc23)nc2ccccc2c1=O	none
S=C(NCCc1cccc(Cl)c1)NC1CCCCC1	none
CCOc1cc(/C=C2/SC(=S)N(CC(=O)O)C2=O)ccc1OC(=O)c1cccs1	none (no result: ALR inh)
COc1ccc(CC(=O)N/N=C(\C)CC(=O)Nc2ccc(N(C)C)cc2)cc1	ALR inh 94
O=[N+]([O-])c1cc(S(=O)(=O)C(F)(F)F)ccc1Sc1nc2ccccc2s1	ALR inh 98.4 (no result: Mot1-301 SUMO)
Cc1ccc(S(=O)(=O)N2CCN=C2SCc2cccnc2)cc1	ALR inh 98 (no result: Mot1-301 SUMO)
Cc1oc(-c2cccs2)nc1CS(=O)CC(=O)NC1CCCCCC1 (configuration not stated)	ALR inh 99
Cc1ccc(NC(=S)NCc2cccs2)cc1	none (no result: ALR inh)
CCCCOC(=O)Nc1ccc(S(=O)(=O)Nc2cc(C)nc(C)n2)cc1	none
Cn1c(SCC(=O)Nc2ccc3[nH]c(=O)[nH]c3c2)nnc1-c1ccccc1	none
NC(=O)C1(c2ccccc2)OC1c1ccccc1 (configuration not stated)	none
O=C(O)c1cccc(C(=O)O)c1	Mot1-301 SUMO 384
CCNc1nc(Oc2ccc(F)cc2)cc(C(F)(F)F)n1	Mot1-301 SUMO 943
O=C(NCc1ccc2c(c1)OCO2)c1cc(-c2ccccc2)c(N2CCOCC2)s1	none
COc1ccc(C(=O)NC(=S)NNC(=O)c2ccco2)cc1	ALR inh 99.7 (no result: AI-2 QS modul)
Cc1ccc(CSCc2ccc(C(=O)NCCCN3CCOCC3)o2)cc1	none
COc1cccc(NC(=O)CSc2nc(O)c(C)c(=O)n2-c2ccc(C)cc2)c1	ALR inh 98 (no result: AI-2 QS modul)
O=C(CCn1cnc(-c2ccccc2)c1-c1ccccc1)N/N=C/c1ccc(O)cc1	ALR inh 89.2
COc1ccc(S(=O)(=O)N2CCOCC2)cc1NC(=O)Cc1ccc2c(c1)OCCO2	none (no result: HIF act, AI-2 QS modul)
COc1ccccc1NC(=O)CCCc1nnc2n(C)c(=O)c3sccc3n12	none
COc1ccc(C(=O)N/N=C/c2ccc(OC)c(CSc3ccccn3)c2)cc1	ALR inh 99
C(=N\N1CCOCC1)/c1nc(-c2ccccc2)n2ccccc12	ALR inh 96
O=C(COc1ncnc2ccccc12)c1ccc2c(c1)OCCO2	none
Cc1nc2ccc(S(=O)(=O)NC(C(=O)NCc3ccco3)C(C)C)cc2s1 (configuration not stated)	Mot1-301 SUMO 356.7 (no result: HIF act)
Cc1ccc(NC(=O)CN2C(=O)N/C(=C\c3ccco3)C2=O)cc1	none (no result: HIF act, AI-2 QS modul)
CC(C)(C)c1nc(SCC(=O)Nc2ccc(N3CCOCC3)cc2)c2ccccc2n1	ALR inh 98
O=C1NCCCC2c3cc(O)c4ccccc4c3OC12N1CCCCC1 (configuration not stated)	none (no result: HIF act, AI-2 QS modul)
Cc1cc(N/N=C/c2ccccc2O)c2ccccc2n1	ALR inh 98.7
Cc1ccc(C(=O)N2CCN=C2SCc2ccc([N+](=O)[O-])cc2)cc1	ALR inh 99
S=C(NCC1CCCO1)N1CCc2ccccc2C1 (configuration not stated)	none

Source: PubChem (Broad Institute)
